# ROC1-CUL1 inh: inhibitors of human ROC1-CUL1 ubiquitin ligase activity | inhibition, % at 10 µM | in vitro K48 di-Ub FRET, acceptor:donor ratio, 45 min | AID 1347404, 2020 | E3 ubiquitin-protein ligase RBX1 (Homo sapiens) + Cullin-1 (Homo sapiens), P62877+Q13616 | hit rate 0.6% among 140,000; in the data active means inhibition above about 25%
# Target sequence (P62877 whole entry, looked up): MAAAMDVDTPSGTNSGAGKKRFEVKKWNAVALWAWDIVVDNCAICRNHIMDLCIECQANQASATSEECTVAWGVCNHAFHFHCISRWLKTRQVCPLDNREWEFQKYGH
# Target sequence (Q13616 whole entry, looked up): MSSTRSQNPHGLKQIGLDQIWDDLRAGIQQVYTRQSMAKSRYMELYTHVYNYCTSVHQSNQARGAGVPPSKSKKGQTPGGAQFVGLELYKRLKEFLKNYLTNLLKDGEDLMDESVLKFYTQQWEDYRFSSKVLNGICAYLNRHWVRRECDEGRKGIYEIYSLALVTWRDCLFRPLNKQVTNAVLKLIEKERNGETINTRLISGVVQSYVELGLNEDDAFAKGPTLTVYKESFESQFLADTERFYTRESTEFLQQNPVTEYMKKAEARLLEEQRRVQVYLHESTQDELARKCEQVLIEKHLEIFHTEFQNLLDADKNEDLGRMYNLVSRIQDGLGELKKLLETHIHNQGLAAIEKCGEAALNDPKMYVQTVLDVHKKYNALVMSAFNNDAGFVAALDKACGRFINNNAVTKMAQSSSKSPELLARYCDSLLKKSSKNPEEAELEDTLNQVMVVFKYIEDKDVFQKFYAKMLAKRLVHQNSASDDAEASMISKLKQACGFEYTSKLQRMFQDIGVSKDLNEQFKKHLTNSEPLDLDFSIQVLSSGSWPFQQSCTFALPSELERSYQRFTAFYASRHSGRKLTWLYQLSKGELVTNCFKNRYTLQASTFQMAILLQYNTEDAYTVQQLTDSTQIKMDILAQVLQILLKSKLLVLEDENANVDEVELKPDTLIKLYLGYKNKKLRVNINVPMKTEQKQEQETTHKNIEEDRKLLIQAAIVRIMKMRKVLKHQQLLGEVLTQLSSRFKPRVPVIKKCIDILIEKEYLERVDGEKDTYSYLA
# * marks the source's active call; other numbers are inactive results. The entries come from a sample that favours hits as a whole.
SMILES,ROC1-CUL1 inh
CCOc1ccc(OCC)c(N2C(=O)NC(=O)/C(=C\c3ccc(Br)o3)C2=O)c1,76*
CCOc1cc(/C=C2/SC(=S)N(C(CCC(=O)O)C(=O)O)C2=O)ccc1O (stereo not given),14
N#CC1=C(C(F)(F)F)CC(c2ccco2)=NC1=S,91*
Cc1ccc(Cl)cc1NC(=O)C(Sc1ccccc1)c1ccccc1 (stereo not given),0
N=C1/C(=C/c2cccc(OC(=O)c3cccs3)c2)C(=O)N=C2SC(c3cccs3)=NN12,95*
COC(=O)CCCC(=O)N1CCc2[nH]nc(-c3ccc(C(F)(F)F)cc3)c2C1,10
CC(C)c1ccc(NC(=O)CN2CCN(c3ccccc3F)CC2)cc1,-1
COc1cc(/C=C2/C(=O)NN(c3ccc(C)c(C)c3)C2=O)cc(Br)c1OC(C)=O,31*
CN1CC=C2C(C#N)C(=N)C(C#N)(C#N)C(c3ccco3)C2C1 (stereo not given),-4
O=C1NN(c2ccc(Br)cc2)C(=O)/C1=C\C=C\c1ccco1,4
CC(=O)Nc1ccc(C)cc1-c1nc2ccccc2n(CC(=O)c2ccc(Cl)cc2)c1=O,4
COc1ccc(/C=C2\C(=O)NN(c3cccc(Cl)c3)C2=O)cc1,8
COc1ccc(-c2cc(C(F)(F)F)n3nc(C(=O)N(C)Cc4cn(C)nc4C)c(Cl)c3n2)cc1,1
Cc1cccc(NC(=O)NCCn2c(=O)oc3ccc(C)cc32)c1,0
Cc1ccc(C)c(OS(C)(=O)=O)c1,5
COc1cc(CNCCSC)ccc1OCC(O)CN1CCCCCC1 (stereo not given),4
CCOC(=O)C1=C(C)N=c2s/c(=C/c3ccccc3OCC#N)c(=O)n2C1c1ccc(C)cc1 (stereo not given),0
CCC(=O)N1CCCc2cc(S(=O)(=O)N3CCC(C(=O)NCc4ccc(F)cc4)CC3)ccc21,-3
C[N+]1(C)CCC(C2c3ccccc3CSc3sccc32)CC1 (stereo not given),-3
CC1=NN(c2cccc(S(=O)(=O)O)c2)C(=O)C1,7
COC(=O)c1ccc(C(=O)Nc2ccc(-c3nc4cc(NC(=O)c5ccc(C(=O)OC)cc5)ccc4o3)cc2)cc1,13
COc1cc(NC(=O)c2cc(-c3cccc(Cl)c3)on2)c(OC)cc1Cl,-12
N=C1CC(=O)NC(SCC(=O)O)=N1,9
N#CC1=CC[C@]23CCC[C@]12CC=C3C#N,5
Cc1[nH][nH]c(=O)c1C(c1ccccc1I)c1c(C)[nH][nH]c1=O,-5
SMILES,ROC1-CUL1 inh
CCN(C)c1ccc(C=C2C(=O)N(C)C(=O)N(C)C2=O)cc1,1
CCCC(=O)N1c2ccccc2-c2nnc(SC)nc2OC1c1cccc(OC)c1 (stereo not given),-1
CCn1c2c(c(=O)n3ncc(C(=O)Nc4ccc(OC(F)(F)F)cc4)c13)CN(Cc1ccc(OC)cc1)CC2,3
O=C1C=C2c3ccccc3-c3ccccc3N2C(=O)C1c1ccccc1 (stereo not given),5
O=S(=O)(c1c(F)c(F)c(F)c(F)c1F)C(F)F,103*
Cc1ccc(C)c(OC(=O)c2ccc(=O)oc2)c1,28*
CCOC(=O)c1sc2ncn(CC(=O)Nc3cccc(C)c3)c(=O)c2c1C,8
Cc1cc2c(cc1S(=O)(=O)N1CCC(C)CC1)OCC(=O)N2,2
Cc1ccc(NCc2cccn2-c2nnc(N3CCC(C(=O)NCCC(C)C)CC3)s2)cc1,-12
N=C1/C(=C/c2ccc(-c3ccccc3)o2)C(=O)N=C2SC(c3ccccc3Cl)=NN12,4
CCN(CC)C(=O)c1c(NC(=O)c2ccco2)sc2c1CCC(C(C)(C)C)C2 (stereo not given),14
COc1ccccc1-n1c(O)c(C=C2C=Nc3ccccc32)c(=O)[nH]c1=S,15
N#CC1C(=N)Oc2cc(O)c(C=Nc3cccc(F)c3)cc2C1c1ccco1 (stereo not given),48*
Cc1cc(C)nc(SCc2nnc(SCC(=O)Nc3cccc(Cl)c3)n2C)n1,4
COC(=O)c1cccc(-c2ccc(/C=C3/C(=O)NN(c4ccc(Br)cc4)C3=O)o2)c1,-4
Cc1c(C(=O)O)cccc1-n1c(C)cc(/C=N/NC(=O)c2cc3ccccc3o2)c1C,1
Cc1cc(N2CCOCC2)c2c(N)c(Br)cc(C)c2n1,-1
O=C(O)c1cccc(-c2ccc(CNC3CCCC3)o2)c1,-6
CCOc1cc(CNc2ccc(C)c(Cl)c2)cc(Cl)c1OCc1ccc(Cl)cc1Cl,-5
CC(C)c1ccc(/C=C\C23NC(=O)CN2c2ccccc2C3(C)C)cc1 (stereo not given),8
Cc1ccc(C(C)C)c(Oc2ccc(NC(=O)CCC(=O)O)cc2)c1,10
CSc1nc(-c2ccc(C)cc2)[nH]c(=O)c1C#N,7
COc1ccc(-c2cc(C(F)(F)F)n3nc(C(=O)Nc4ccc(Cl)cc4Cl)c(Br)c3n2)cc1,0
N#CC1C(=N)Oc2n[nH]c(-c3ccccc3)c2C1c1ccccc1Cl (stereo not given),13
CCOC(=O)[C@@H]1Nc2ccc(Br)cc2[C@@H]2C=CC[C@H]12,2
SMILES,ROC1-CUL1 inh
O=C(O)COc1ccc(/C=C2/SC(=O)N(Cc3ccc(F)cc3)C2=O)cc1Br,5
CCC1CN(C(=O)NCc2cccc(OC)c2)c2ccccc2O1 (stereo not given),-9
CCCCC(=O)Nc1cccc2cccc(S(=O)(=O)O)c12,95*
CCOC(=O)C(C(C)=O)C1=C(Br)C(=O)C(=O)c2ccc(Br)cc21 (stereo not given),48*
CC(=O)N=C1CC(=NS(=O)(=O)c2ccc(C)cc2)CC(=NC(C)=O)C1=O,-1
COc1ccc(/C=N/NC(=O)c2cc3c(ccc4ccccc43)o2)cc1OC,-9
COc1ccccc1/C=N/OC(=O)c1cc(F)c(Cl)nc1Cl,-7
NC(=O)c1ccc(-c2ccc(/C=C3/C(=O)NN(c4ccc(F)cc4)C3=O)o2)cc1,5
O=C1NN(c2ccc(F)cc2)C(=O)/C1=C/c1ccccc1,5
COc1cc(-c2c(C(=O)O)nc3ccccc3c2C(=O)O)cc(OC)c1OC,11
CCOC(=O)c1c2c(n(Cc3ccccc3)c1CNC(C)C)C(=O)C(=O)c1ccccc1-2,103*
CCOC(=O)C#CCN1C(=O)c2ccccc2C1=O,40*
CC(C)CCOc1ccc(C(=O)Nc2sc3c(c2C#N)CCCCC3)cc1,-2
Cc1cc(Cl)c2c(N)c(C)cc(C)c2n1,91*
CN1/C(=C\C=C2/SC(=S)NC2=O)C(C)(C)c2ccccc21,34*
Cc1ccc(C2C(C(=O)c3ccc(OCc4ccccc4)c(C)c3)C(=O)C(=O)N2CCN(C)C)cc1 (stereo not given),72*
CCN(CC1CCN(C2CCN(C)CC2)CC1)C(=O)c1ccc(C=O)cc1,2
CCc1ccc(N2NC(=O)/C(=C/c3cccc(Br)c3)C2=O)cc1,40*
CC(=O)Oc1c(/C=C(\C#N)C(N)=O)[nH]c2ccccc12,47*
COC(=O)c1ccc(CSc2nc3c([nH]c4ccccc43)c(=O)n2-c2ccc(OC)cc2)o1,-3

# Assay outcomes: PubChem BioAssay, Pan Lab, Icahn School of Medicine at Mount Sinai
